Results reported in PubChem BioAssay (Tox21).
Records with an inconclusive call do not appear. Active and inactive are the calls of the source. Unless noted, the call rests on the fitted dose curve; in most records, active means well fitted curve in the direction sought with a large enough effect in the repeat runs; inconclusive means weak or mixed curves; inactive means no such curve, though single readings can be large; an effect the other way counts as inactive or inconclusive.

Experiments:
[1] = qHTS assay to identify small molecule antagonists of the glucocorticoid receptor (GR) signaling pathway - cell viability counter screen (AID 720693); further: nearly all actives have a fitted effect of over 55% in size
[2] = qHTS assay for identifying genotoxic compounds that show differential cytotoxicity against isogenic chicken DT40 cell lines with known DNA damage response pathways - wild type cell line (AID 743012); further: nearly all actives have a fitted effect of over 60% in size; further: potency means the concentration at half of the fitted maximal effect
Outline: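 300 wt DT40 cells/well; cpd (DMSO) pintool-transferred after ~0.5 h at 37 C/5% CO2; 40 h incubation; CellTiter-Glo added, 30 min RT; luminescence read.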

[3] = qHTS assay for identifying genotoxic compounds that show differential cytotoxicity against isogenic chicken DT40 cell lines with known DNA damage response pathways - Rev3 mutant cell line (AID 743014); further: nearly all actives have a fitted effect of over 55% in size; further: potency means the concentration at half of the fitted maximal effect
[4] = qHTS assay for identifying genotoxic compounds that show differential cytotoxicity against isogenic chicken DT40 cell lines with known DNA damage response pathways - Rad54/Ku70 mutant cell line (AID 743015); further: nearly all actives have a fitted effect of over 60% in size; further: potency means the concentration at half of the fitted maximal effect
[5] = molecular target: Androgen receptor (Homo sapiens) (UniProt P10275); test: qHTS assay to identify small molecule antagonists of the androgen receptor (AR) signaling pathway (AID 743035; active means well fitted inhibition curve with a large enough effect in the signal ratio in the repeat runs, not every such curve was filed as active; the % refers to the signal ratio; further: potency means the concentration at half of the fitted maximal effect)
Outline: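 In this cell-based reporter screen, compounds were tested in concentration series against R1881-activated HEK293 cells expressing beta-lactamase under UAS control; after 16 h at 37C, FRET substrate was added and fluorescence read 2 h later.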

[6] = molecular target: Androgen receptor (Homo sapiens) (UniProt P10275); test: qHTS assay to identify small molecule agonists of the androgen receptor (AR) signaling pathway (AID 743036; active means well fitted activation curve with a large enough effect in the signal ratio in the repeat runs, with a control signal flat, not every such curve was filed as active; the % refers to the signal ratio)
Outline: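 Agonist activity was scored by beta-lactamase reporter fluorescence in stably transfected HEK293 cells exposed to compounds for 16 h at 37C and 5% CO2. Substrate loading took 2 h at room temperature.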

[7] = molecular target: Androgen receptor (Homo sapiens) (UniProt P10275); test: qHTS assay to identify small molecule agonists of the androgen receptor (AR) signaling pathway using the MDA cell line (AID 743040; further: nearly all actives have a fitted effect of over 20% in size)
Outline: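 Luciferase agonist assay: 16 h compound exposure at 37C without CO2 in MDA-kb2 AR-luc cells, whose MMTV promoter responds to both AR and GR. Luminescence measured after 30 min room-temperature incubation with ONE-Glo.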

[8] = qHTS assay to identify small molecule antagonists of the androgen receptor (AR) signaling pathway using the MDA cell line - cell viability counter screen (AID 743041; further: nearly all actives have a fitted effect of over 45% in size)
Outline: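 Viability read by CellTiter-Fluor fluorescence in the same wells as the antagonist screen, added after 15.5 h of a 16 h, 37C exposure. Human breast carcinoma MDA-kb2 AR-luc cells, compounds co-dosed with agonist R1881.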

[9] = molecular target: Androgen receptor (Homo sapiens) (UniProt P10275); test: qHTS assay to identify small molecule antagonists of the androgen receptor (AR) signaling pathway using the MDA cell line (AID 743042; further: nearly all actives have a fitted effect of over 55% in size; further: potency means the concentration at half of the fitted maximal effect)
Outline: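 Antagonist mode: compounds plus R1881 agonist added to MDA-kb2 AR-luc cells, incubated 16 h at 37C. Luciferase reporter luminescence quantified, with multiplexed CellTiter-Fluor readout for cell viability.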

[10] = qHTS assay to identify small molecule antagonists of the thyroid receptor (TR) signaling pathway - cell viability counter screen (AID 743064); further: nearly all actives have a fitted effect of over 50% in size; further: potency means the concentration at half of the fitted maximal effect
Outline: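 Same-well viability check: GH3.TRE-Luc cells stimulated with 1 nM T3 alongside test compound for 23.5 h, followed by CellTiter-Fluor fluorescence.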

[11] = qHTS assay to identify small molecule antagonists of the thyroid receptor (TR) signaling pathway (AID 743065); further: nearly all actives have a fitted effect of over 55% in size; further: potency means the concentration at half of the fitted maximal effect
Outline: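 Antagonism measured as loss of luciferase signal in GH3 cells stably carrying a TRE-luciferase reporter, co-treated with compound and T3 (1 nM final) for 23.5 h at 37 C. Viability was read in the same well by CellTiter-Fluor.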

[12] = test system: thyroid hormone receptor (rat, GH3 cells); test: qHTS assay to identify small molecule agonists of the thyroid receptor (TR) signaling pathway (AID 743066; calls by dose curve)
[13] = molecular target: Estrogen receptor (Homo sapiens) (UniProt P03372); test: qHTS assay to identify small molecule antagonists of the estrogen receptor alpha (ER-alpha) signaling pathway (AID 743069; active means well fitted curve in the direction sought with a large enough effect in the signal ratio in the repeat runs, not every such curve was filed as active; the % refers to the signal ratio)
Outline: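 Antagonist mode: compounds in DMSO were co-added with 17beta-estradiol to ER-alpha-bla HEK293 cells (2% charcoal-stripped serum) and left 18 h at 37C. Reporter inhibition was measured as FRET fluorescence after 2 h LiveBLAzer substrate at room temperature.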

[14] = qHTS assay to identify small molecule antagonists of the estrogen receptor alpha (ER-alpha) signaling pathway - cell viability counter screen (AID 743074; calls by dose curve;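 further: HEK293 cells carrying ER-alpha-UAS-bla reporter stimulated with 17beta-estradiol; nearly all actives have a fitted effect of over 45% in size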)
[15] = molecular target: Estrogen receptor (Homo sapiens) (UniProt P03372); test: qHTS assay to identify small molecule agonists of the estrogen receptor alpha (ER-alpha) signaling pathway (AID 743075; calls by dose curve;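 further: HEK293 GripTite cells with ER-alpha and UAS-driven beta-lactamase reporter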)
[16] = qHTS assay to identify small molecule antagonists of the estrogen receptor alpha (ER-alpha) signaling pathway using the BG1 cell line (AID 743080; calls by dose curve;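 further: BG1 cells stimulated with 17beta-estradiol alongside compound; nearly all actives have a fitted effect of over 25% in size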; further: potency means the concentration at half of the fitted maximal effect)
Outline: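 Readout is ONE-Glo luminescence, taken 30 min at room temperature after reagent addition, preceded by a CellTiter-Fluor viability read; BG1-Luc-4E2 cells had received compound and 17beta-estradiol for 21.5 h at 37 C.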

[17] = qHTS assay to identify small molecule antagonists of the estrogen receptor alpha (ER-alpha) signaling pathway using the BG1 cell line - cell viability counter screen (AID 743081);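 further: compound given together with 17beta-estradiol as the ER stimulus; nearly all actives have a fitted effect of over 45% in size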; further: potency means the concentration at half of the fitted maximal effect
Aromatase (Homo sapiens) = Aromatase (Homo sapiens) (UniProt P11511); test: qHTS assay to identify aromatase inhibitors (AID 743083); further: nearly all actives have a fitted effect of over 55% in size; further: potency means the concentration at half of the fitted maximal effect
[18] = molecular target: Estrogen receptor (Homo sapiens) (UniProt P03372); test: qHTS assay to identify small molecule agonists of the estrogen receptor alpha (ER-alpha) signaling pathway using the BG1 cell line (AID 743079); conditions: BG1Luc4E2 cells, ERE-luciferase agonist, 22 h; activation: at 70.3 µM (top of the series); further: nearly all actives have a fitted effect of over 20% in size; further: potency means the concentration at half of the fitted maximal effect
[19] = qHTS assay to identify small molecule antagonists of the androgen receptor (AR) signaling pathway - cell viability counter screen (AID 743033; further: nearly all actives have a fitted effect of over 45% in size; further: potency means the concentration at half of the fitted maximal effect)

Measured: Potency

Aromatase (Homo sapiens), sequence (P11511 whole entry, looked up): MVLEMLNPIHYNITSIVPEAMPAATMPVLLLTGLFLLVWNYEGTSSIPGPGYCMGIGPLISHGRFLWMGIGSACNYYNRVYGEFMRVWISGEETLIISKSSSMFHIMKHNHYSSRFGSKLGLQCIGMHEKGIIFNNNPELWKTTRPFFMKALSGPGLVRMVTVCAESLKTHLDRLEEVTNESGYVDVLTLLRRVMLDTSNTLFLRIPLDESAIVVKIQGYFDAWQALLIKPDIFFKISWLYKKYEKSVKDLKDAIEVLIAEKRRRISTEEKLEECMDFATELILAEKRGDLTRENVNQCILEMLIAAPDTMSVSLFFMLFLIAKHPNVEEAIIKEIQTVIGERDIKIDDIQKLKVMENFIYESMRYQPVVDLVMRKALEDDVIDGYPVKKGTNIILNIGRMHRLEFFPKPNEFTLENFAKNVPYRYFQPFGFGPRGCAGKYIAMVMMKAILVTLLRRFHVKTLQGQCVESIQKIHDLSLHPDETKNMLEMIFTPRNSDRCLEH
Estrogen receptor (Homo sapiens), sequence (P03372 whole entry, looked up): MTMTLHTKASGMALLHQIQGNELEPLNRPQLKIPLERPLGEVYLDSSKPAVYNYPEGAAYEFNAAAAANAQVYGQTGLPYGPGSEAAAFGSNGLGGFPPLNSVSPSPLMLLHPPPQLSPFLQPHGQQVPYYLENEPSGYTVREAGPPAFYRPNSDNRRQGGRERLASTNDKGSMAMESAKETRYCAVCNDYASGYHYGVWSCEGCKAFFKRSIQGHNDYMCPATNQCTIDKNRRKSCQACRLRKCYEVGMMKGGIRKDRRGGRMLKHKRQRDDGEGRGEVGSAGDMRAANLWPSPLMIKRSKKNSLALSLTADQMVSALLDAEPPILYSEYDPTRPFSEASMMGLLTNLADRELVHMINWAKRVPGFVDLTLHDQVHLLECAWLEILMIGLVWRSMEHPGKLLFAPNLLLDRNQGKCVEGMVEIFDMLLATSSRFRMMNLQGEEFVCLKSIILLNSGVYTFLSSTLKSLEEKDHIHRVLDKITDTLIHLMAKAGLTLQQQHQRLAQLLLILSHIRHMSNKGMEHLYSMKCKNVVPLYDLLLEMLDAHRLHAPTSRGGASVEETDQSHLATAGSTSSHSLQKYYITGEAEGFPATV
Androgen receptor (Homo sapiens), sequence (P10275 whole entry, looked up): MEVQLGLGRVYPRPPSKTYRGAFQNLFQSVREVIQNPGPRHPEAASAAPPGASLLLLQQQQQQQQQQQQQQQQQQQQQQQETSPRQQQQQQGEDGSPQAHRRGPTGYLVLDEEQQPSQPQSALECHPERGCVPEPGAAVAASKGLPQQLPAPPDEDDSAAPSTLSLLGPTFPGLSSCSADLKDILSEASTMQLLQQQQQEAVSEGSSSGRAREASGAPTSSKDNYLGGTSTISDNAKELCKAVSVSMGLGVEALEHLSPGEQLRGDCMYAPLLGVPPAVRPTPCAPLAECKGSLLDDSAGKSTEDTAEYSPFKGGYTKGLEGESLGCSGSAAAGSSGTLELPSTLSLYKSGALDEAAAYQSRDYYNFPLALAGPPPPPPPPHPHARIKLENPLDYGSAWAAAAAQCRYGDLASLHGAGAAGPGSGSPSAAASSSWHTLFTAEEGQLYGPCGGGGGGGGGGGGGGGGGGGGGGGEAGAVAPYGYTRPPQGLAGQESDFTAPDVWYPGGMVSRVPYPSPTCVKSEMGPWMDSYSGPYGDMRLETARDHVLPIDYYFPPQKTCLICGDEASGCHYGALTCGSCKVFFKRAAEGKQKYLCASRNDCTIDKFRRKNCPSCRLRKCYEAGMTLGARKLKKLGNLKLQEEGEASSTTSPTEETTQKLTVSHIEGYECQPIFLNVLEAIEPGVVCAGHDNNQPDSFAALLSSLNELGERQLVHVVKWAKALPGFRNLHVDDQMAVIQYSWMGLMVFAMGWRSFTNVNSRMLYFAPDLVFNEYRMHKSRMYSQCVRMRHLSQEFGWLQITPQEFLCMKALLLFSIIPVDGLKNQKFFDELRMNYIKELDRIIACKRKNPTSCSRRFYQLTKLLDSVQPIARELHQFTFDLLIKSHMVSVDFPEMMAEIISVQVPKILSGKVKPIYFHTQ

CC1(C)S[C@@H]2[C@H](NC(=O)C(C(=O)Oc3ccc4c(c3)CCC4)c3ccccc3)C(=O)N2[C@H]1C(=O)O (stereo not given in full)
inactive: [1] | [2] | [3] | [4] | [5] | [6] | [7] | [8] | [9] | [10] | [11] | [12] | [13] | [14] | [15] | [16] | [17] | Aromatase (Homo sapiens)

O=C1C(=O)c2ncccc2-c2cccnc21
active: [2] 5.96 µM | [3] 8.41 µM | [4] 4.22 µM | [5] 23.9 µM | [11] 1.68 µM | [16] 5.96 µM | Aromatase (Homo sapiens) 23.7 µM
inactive: [1] | [7] | [8] | [9] | [12] | [13] | [14] | [15] | [17]

CCCCCc1ccc(C)cc1O
active: [11] 26.6 µM
inactive: [1] | [2] | [3] | [4] | [6] | [7] | [8] | [9] | [12] | [13] | [14] | [15] | [18] | [16] | [17]

C=CC1=C(C)C2=CC3=NC(=C(CC(=O)[O-])C4=NC(=C(C)C4=C([O-])[O-])C=c4[n-]c(c(C)c4CC)=CC1=N2)C(CCC(=O)[O-])C3C.[Cu+2].[Na+].[Na+].[Na+] (stereo not given)
inactive: [1] | [19] | [12] | [13] | [14] | [15] | [18] | Aromatase (Homo sapiens)
active: [2] 29.8 µM | [3] 23.7 µM | [4] 29.8 µM | [10] 26.6 µM | [17] 29.8 µM

O=C(/C=C/c1cccc(F)c1)NC1CC1
inactive: [1] | [2] | [3] | [4] | [19] | [11] | [12] | [14] | [17] | Aromatase (Homo sapiens)

CC1(S(=O)(=O)O)CC(=O)c2ccccc2C1=O (stereo not given)
active: [2] 9.44 µM | [3] 11.9 µM | [4] 11.9 µM | [9] 29.8 µM | [10] 13.3 µM | [11] 13.3 µM | [16] 33.5 µM | Aromatase (Homo sapiens) 26.6 µM
inactive: [1] | [7] | [14] | [17]

CN1CCN(CCC=C2c3ccccc3Sc3ccc(S(=O)(=O)N(C)C)cc32)CC1
inactive: [1] | [7] | [8] | [15] | [18] | [16]
active: [2] 10.6 µM | [3] 13.3 µM | [19] 23.9 µM | [10] 13.3 µM | [11] 8.41 µM

CC[N+](C)(C)Cc1ccccc1Br
inactive: [1] | [2] | [3] | [19] | [5] | [7] | [8] | [9] | [13] | [14] | [15] | [18] | [16] | [17] | Aromatase (Homo sapiens)

CCC(=O)c1ccc2c(c1)N(CCCN1CCN(CCO)CC1)c1ccccc1S2
active: [2] 2.66 µM | [3] 2.66 µM | [4] 4.22 µM | [10] 10.6 µM
inactive: [1] | [14] | [15] | [18] | [16]

CC(=C\c1ccccc1)/C=C1/SC(=S)N(CC(=O)O)C1=O
inactive: [1] | [2] | [3] | [4] | [12] | [13] | [14] | [15] | [18] | [16] | Aromatase (Homo sapiens)
active: [17] 29.8 µM

CCC(=O)OCC(=O)[C@@]1(OC(=O)CC)[C@H](C)C[C@H]2[C@@H]3CCC4=CC(=O)C=C[C@]4(C)[C@@]3(F)[C@@H](O)C[C@@]21C
inactive: [1] | [8] | [10] | [14] | [18] | [17] | Aromatase (Homo sapiens)
active: [2] 23.7 µM | [3] 29.8 µM | [4] 26.6 µM

CO[C@@H]1[C@@H](O[C@@H]2O[C@H](C)[C@@H](O[C@H]3C[C@@](C)(O)[C@@H](OC(=O)CC(C)C)[C@H](C)O3)[C@H](N(C)C)[C@H]2O)[C@@H](CC=O)C[C@@H](C)C(=O)/C=C/C2OC2C[C@@H](C)OC(=O)C[C@H]1OC(C)=O (stereo not given in full)
inactive: [1] | [19] | [7] | [12] | [14] | [15] | [16] | Aromatase (Homo sapiens)
active: [2] 3.35 µM | [3] 5.31 µM | [10] 29.8 µM | [11] 23.7 µM

COC(=O)[C@@H](N)CS
inactive: [1] | [2] | [3] | [19] | [8] | [10] | [11] | [12] | [13] | [14] | [15] | [16] | [17] | Aromatase (Homo sapiens)
active: [18] 26.6 µM

CN[C@@H]1[C@@H](O)[C@@H](O[C@@H]2[C@@H](O)[C@H](OC3OC(CN)=CCC3N)[C@@H](N)C[C@H]2N)OC[C@]1(C)O (stereo not given in full)
inactive: [1] | [2] | [3] | [4] | [8] | [10] | [11] | [12] | [14] | [17] | Aromatase (Homo sapiens)
